The text below walks through data of PubChem BioAssay.

Assay [1] in a line: compounds binding Alexa647 anti-His antibody – biochemical, small-molecule microarray, 635 nm fluorescence, artefact control for SMM control protein annotation, primary screen (AID 1128).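 Also: score merges feature fluorescence with signal-to-noise for each printed compound spot.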 Conditions: higher = more signal.
Assay [2] relates to Human papillomavirus type 1a E7 protein (residues 1-88). Briefly: HPV1a E7 small-molecule binders, primary screen, biochemical, small-molecule microarray, residues 1-88, 635 nm (AID 1129). Conditions: small-molecule microarray binding, fluorescence 635 nm; higher = more signal.
Assay [3] concerns the target Focal adhesion kinase 1 (Homo sapiens) (UniProt Q05397). Briefly: PTK2 protein binding on printed compound slides – biochemical, small-molecule microarray, 635/667 nm fluorescence, BSA, DTT, primary screen (AID 1130).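 Also: composite of spot emission at 667 nm and signal to noise over triplicate slides.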 Conditions: 635 nm fluorescence, higher = more signal.
In assay [4] the test system is Fibrinogen (Alexa647-labelled). Put plainly: Alexa647-fibrinogen binding to printed small molecules – biochemical, small-molecule microarray, 635/667 nm fluorescence, artefact control for SMM control-protein annotation, profiling panel (AID 1131).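 Also: z-score merges 667 nm fluorescence with per-spot signal-to-noise over triplicate slides.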 Conditions: fibrinogen-A647 binding fluorescence, higher = more signal.
The target of assay [5] is Follistatin (Homo sapiens) (UniProt P19883). Put plainly: FST protein binding to printed compounds – biochemical, small-molecule microarray, 635/667 nm fluorescence, primary screen (AID 1132). Conditions: 635 nm fluorescence, higher = more signal.
Chain of Follistatin (Homo sapiens) (P19883 whole entry, looked up): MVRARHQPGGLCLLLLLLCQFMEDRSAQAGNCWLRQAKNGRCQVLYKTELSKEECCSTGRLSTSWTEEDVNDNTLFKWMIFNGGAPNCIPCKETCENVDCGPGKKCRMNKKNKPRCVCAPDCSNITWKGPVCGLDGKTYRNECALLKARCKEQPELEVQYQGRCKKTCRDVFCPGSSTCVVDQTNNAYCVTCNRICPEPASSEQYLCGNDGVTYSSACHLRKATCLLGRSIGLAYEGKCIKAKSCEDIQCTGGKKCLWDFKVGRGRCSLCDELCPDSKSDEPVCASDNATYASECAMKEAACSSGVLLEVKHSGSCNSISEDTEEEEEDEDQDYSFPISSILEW
The target in assay [6] is Fibroblast growth factor 2 (Homo sapiens) (UniProt P09038). Briefly: basic fibroblast growth factor binding to printed compounds – biochemical, small-molecule microarray, 635/667 nm fluorescence, primary screen (AID 1133). Particulars: FGF2, fluorescence 635/667, higher = more signal.
Chain of Fibroblast growth factor 2 (Homo sapiens) (P09038 whole entry, looked up): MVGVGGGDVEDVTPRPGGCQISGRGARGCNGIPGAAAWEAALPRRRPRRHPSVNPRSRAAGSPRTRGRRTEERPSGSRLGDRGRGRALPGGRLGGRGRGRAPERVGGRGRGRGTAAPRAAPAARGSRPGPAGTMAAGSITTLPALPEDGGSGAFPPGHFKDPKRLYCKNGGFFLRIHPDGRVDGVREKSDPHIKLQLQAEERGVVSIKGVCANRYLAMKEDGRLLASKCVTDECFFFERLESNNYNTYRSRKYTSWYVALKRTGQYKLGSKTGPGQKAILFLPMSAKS
The nature of assay [7]: JC-1 mitochondrial potential readout, lung cancer cells – cell-based, A549, JC-1 fluorescence, basal, 24 h, 100 nL, profiling panel (AID 1138).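 Also: A549 lung adenocarcinoma cells under basal conditions with no added stimulus; test concentration not given here.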 Particulars: higher = more signal.
In a further assay the test system is Lefty1. Briefly: Lefty1 protein binding to printed compounds – biochemical, small-molecule microarray, 635/667 nm fluorescence, primary screen (AID 1139). Particulars: fluorescence 635/667, higher = more signal.
Assay [8] concerns wheat germ agglutinin (Triticum aestivum), Alexa647-labelled. Briefly: Alexa647-WGA lectin binding to printed small molecules – biochemical, small-molecule microarray, 635/667 nm fluorescence, artefact control for SMM control-protein annotation, profiling panel (AID 1140).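 Also: score merges 667 nm feature emission with signal to noise over triplicate slides.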 Conditions: WGA-A647 binding, 635 nm fluorescence, higher = more signal.
Assay [9] addresses Luciferin 4-monooxygenase (Photinus pyralis) (UniProt P08659). Put plainly: inhibition of purified Photinus pyralis luciferase – biochemical, luminescence, purified enzyme, 2006 set, primary screen (AID 1141).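 Also: cell-free assay with purified firefly luciferase at 100 ng per well in PBS; test concentration not given here.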 Particulars: purified firefly luciferase, SteadyGlo luminescence, 30 min; higher = more signal, called active from +8 up or from −8 down.
In assay [10] the test system is Wnt5a (protein binding on small-molecule microarray). Put plainly: small molecules binding Wnt5a protein – biophysical, small-molecule microarray, 635/667 nm fluorescence, primary screen (AID 1142).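 Also: fluorescence read at 667 nm with signal to noise per printed feature.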 Particulars: 635 nm fluorescence, higher = more signal.
Assay [11] is described as follows: ATP-based viability of Huh7 replicon cells – cell-based, CellTiter-Glo luminescence, basal, 48 h, cytotoxicity control for HCV replication inhibitor project, primary screen (AID 1143).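 Also: Huh7 hepatoma cells carrying a hepatitis C replication reporter with no stimulus; test concentration not given here.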 Particulars: higher = more signal, called active from +8 up or from −8 down. On the technique in general: In antiviral work, replicon cells carry a viral genome segment that copies itself.

A short description of assay [12]: Pseudomonas biofilm growth suppression – PAO1 strain, BacTiter-Glo luminescence, LB-PBS, primary screen (AID 1144). Conditions: P. aeruginosa PAO1 biofilm, 12 h, higher = more signal.
The nature of assay [13]: basal CRE-LacZ reporter activity in PC12 – cell-based, unstimulated, primary screen (AID 1145). Conditions: no forskolin, luminescence, 4.5 h, higher = more signal, called active from +8 up or from −8 down.
Assay [14] is described as follows: forskolin-driven CRE-LacZ activity in PC12 – cell-based, CRE-LacZ reporter, forskolin-stimulated, primary screen (AID 1146).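 Also: PC12 cells with 6xCRE LacZ reporter stimulated by forskolin 10 µM; beta-galactosidase reporter signal reflecting CREB driven transcription.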 Conditions: luminescence, 4.5 h, higher = more signal, called active from +8 up or from −8 down.
Assay [15] deals with Streptavidin (Streptomyces avidinii) (UniProt P22629). Briefly: compounds binding control protein streptavidin – biophysical, small-molecule microarray, 635/667 nm fluorescence, artefact control for SMM compound annotation, primary screen (AID 1147).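 Also: signal reflects streptavidin binding to arrayed compounds as a control protein.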 Particulars: higher = more signal.
Chain of Streptavidin (Streptomyces avidinii) (P22629 whole entry, looked up): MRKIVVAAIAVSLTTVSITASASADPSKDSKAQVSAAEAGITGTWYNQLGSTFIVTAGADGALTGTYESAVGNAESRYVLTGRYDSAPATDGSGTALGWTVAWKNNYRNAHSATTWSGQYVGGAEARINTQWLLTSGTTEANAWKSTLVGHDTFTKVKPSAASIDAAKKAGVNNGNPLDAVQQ
Assay [16] in a line: probe aInhba binding on compound microarray – biochemical, small-molecule microarray, 635/667 nm fluorescence, primary screen (AID 1148).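 Also: score merges 667nm spot fluorescence with signal-to-noise for antibody binding to printed compounds.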 Conditions: higher = more signal.
Assay [17] addresses Torsin-1A (Homo sapiens) (UniProt O14656). Put plainly: TOR1A wild-type binding on microarray – cell lysate, small-molecule microarray, lysate, 635/667 nm, primary screen (AID 1149). Conditions: COS7 hTOR1A-WT lysate, 635 nm fluorescence, higher = more signal.
The target is the same in assay [18]. Briefly: torsin A mutant lysate binding on microarrays – cell lysate, small-molecule microarray, COS7 lysate, 635/667 nm fluorescence, primary screen (AID 1150).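 Also: score pools 667 nm emission and signal to noise measuring lysate protein binding.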 Conditions: COS7 hTOR1A mutant lysate, 635 nm fluorescence, higher = more signal.
Assay [19] relates to Sonic hedgehog protein (Shh). Put plainly: Sonic hedgehog microarray binding compounds – biochemical, small-molecule microarray, 635/667 nm fluorescence, primary screen (AID 1151).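 Also: Shh protein binding to compounds spotted on small-molecule microarray slides; score combines spot fluorescence intensity with signal-to-noise across triplicate slides.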 Particulars: 635 nm fluorescence, higher = more signal.

The source made the active and inactive calls. Unless noted, no rule for the calls is given here.

Chain of Focal adhesion kinase 1 (Homo sapiens) (Q05397 whole entry, looked up): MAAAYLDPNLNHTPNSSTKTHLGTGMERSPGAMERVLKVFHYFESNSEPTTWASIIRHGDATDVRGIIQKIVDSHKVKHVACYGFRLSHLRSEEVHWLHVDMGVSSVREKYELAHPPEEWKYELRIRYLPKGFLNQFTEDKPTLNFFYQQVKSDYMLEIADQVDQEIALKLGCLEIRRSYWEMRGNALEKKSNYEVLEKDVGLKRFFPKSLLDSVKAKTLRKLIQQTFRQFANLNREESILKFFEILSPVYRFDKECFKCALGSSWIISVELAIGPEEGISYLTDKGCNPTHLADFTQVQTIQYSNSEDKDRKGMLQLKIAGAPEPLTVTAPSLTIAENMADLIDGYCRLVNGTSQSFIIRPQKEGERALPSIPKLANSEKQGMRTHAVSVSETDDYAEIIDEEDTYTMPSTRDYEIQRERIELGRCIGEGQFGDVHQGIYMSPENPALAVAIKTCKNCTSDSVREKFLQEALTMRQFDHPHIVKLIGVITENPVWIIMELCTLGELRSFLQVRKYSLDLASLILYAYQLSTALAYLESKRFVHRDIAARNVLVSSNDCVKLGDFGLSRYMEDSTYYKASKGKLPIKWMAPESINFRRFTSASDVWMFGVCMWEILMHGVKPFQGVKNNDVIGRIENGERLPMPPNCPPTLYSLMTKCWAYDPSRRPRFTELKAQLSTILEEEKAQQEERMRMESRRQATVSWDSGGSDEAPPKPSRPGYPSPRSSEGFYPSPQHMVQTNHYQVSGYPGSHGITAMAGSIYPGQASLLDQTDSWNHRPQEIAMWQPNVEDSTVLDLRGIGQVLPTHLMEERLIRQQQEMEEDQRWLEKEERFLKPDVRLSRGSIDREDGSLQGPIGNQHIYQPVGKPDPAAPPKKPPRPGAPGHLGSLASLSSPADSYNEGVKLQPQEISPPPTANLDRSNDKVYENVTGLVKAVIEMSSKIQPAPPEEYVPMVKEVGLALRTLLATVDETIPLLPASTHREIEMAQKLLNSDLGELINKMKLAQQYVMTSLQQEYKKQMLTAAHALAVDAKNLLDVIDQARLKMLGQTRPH
Chain of Luciferin 4-monooxygenase (Photinus pyralis) (P08659 whole entry, looked up): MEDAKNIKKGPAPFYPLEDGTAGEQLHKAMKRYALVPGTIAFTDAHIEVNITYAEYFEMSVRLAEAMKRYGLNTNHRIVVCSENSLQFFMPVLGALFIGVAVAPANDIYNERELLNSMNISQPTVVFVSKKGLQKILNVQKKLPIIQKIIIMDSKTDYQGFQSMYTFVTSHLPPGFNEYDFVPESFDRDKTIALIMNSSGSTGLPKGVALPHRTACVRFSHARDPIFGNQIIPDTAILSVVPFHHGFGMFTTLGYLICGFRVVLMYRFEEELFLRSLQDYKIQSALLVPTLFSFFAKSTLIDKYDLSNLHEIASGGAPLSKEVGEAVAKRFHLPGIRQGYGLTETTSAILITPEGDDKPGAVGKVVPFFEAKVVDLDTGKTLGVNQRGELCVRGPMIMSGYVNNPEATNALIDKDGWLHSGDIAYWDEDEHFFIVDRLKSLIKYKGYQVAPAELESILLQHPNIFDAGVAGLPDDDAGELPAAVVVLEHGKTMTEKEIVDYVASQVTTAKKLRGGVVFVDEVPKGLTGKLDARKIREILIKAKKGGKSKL
Chain of Torsin-1A (Homo sapiens) (O14656 whole entry, looked up): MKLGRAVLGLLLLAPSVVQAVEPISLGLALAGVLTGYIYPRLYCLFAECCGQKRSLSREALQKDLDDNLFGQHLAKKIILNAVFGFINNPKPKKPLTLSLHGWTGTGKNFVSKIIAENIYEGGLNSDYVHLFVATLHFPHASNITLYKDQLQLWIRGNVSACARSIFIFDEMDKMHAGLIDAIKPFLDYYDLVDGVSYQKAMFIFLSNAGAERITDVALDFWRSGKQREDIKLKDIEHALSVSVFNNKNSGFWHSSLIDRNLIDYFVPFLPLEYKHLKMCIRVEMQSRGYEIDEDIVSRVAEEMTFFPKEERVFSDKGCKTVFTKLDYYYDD

For `CN1C(=O)C2C=CC(C(O)Cc3ccccc3)N(N(c3ccccc3)c3ccccc3)C2C1=O` (stereo not given), the composite z-score was 0.548 in assay [1]; 1.17 in [2]; 0.293 in assay [3]; 0.331 in [4]; 0.307 in assay [5]; -0.622 in [6]. In addition, the composite z-score in the assay on Lefty1 is -0.0212; in assay [8], 0.201; in assay [10], 0.0159; in assay [15], 2.18; in [16], 0.191; in the assay with Torsin-1A (Homo sapiens) [17] it was 0.0867. Besides, the composite z-score with Torsin-1A (Homo sapiens) [18] is 0.25; in [19] it was -0.572. For the same compound, the z-score in [7] was 0.54; in assay [9], -0.397 (inactive); in assay [11], 0.443 (inactive); in assay [12], -0.597 (inactive); in assay [13], 0.264 (inactive); in assay [14], 0.6 (inactive).

In the case of `O=C(CS)NCCCCCCNC(=O)[C@H]1C[C@H]2C(=O)N[C@@H](Cc3ccccc3)C(=O)N2[C@H]1c1cccc(OCCO)c1`, the composite z-score in assay [1] turned out to be 2.12; in assay [2], 1.24; in assay [3], 0.127; in assay [4], 0.93; in assay [5], 1.39; in assay [6], 1.61. Further, the composite z-score amounted to 1.14 with Lefty1; 0.772 in assay [8]; 1.02 in assay [10]; 1.22 in assay [15]; 0.177 in [16]; 0.78 in the assay with Torsin-1A (Homo sapiens) [17]. Also, the composite z-score with Torsin-1A (Homo sapiens) [18] turned out to be 1.06; in assay [19], 1.72. The z-score in assay [7] was -0.66; in [9] it was -1.91 (inactive); in [11], 0.0054 (inactive); in assay [12], -0.885 (inactive); in assay [13] it was 0.285 (inactive); in assay [14], -0.579 (inactive).

As to `CC(C)(C)OC(=O)CC[C@]1(C(=O)O)N=C(c2ccc(OCCCO)cc2)O[C@H]1c1ccccc1CN=[N+]=[N-]`, the composite z-score is 0.401 in assay [1]; 0.251 in assay [2]; -0.171 in assay [3]; -0.0709 in assay [4]; 0.467 in assay [5]; 0.13 in [6]. Also, the composite z-score was -0.482 with Lefty1; 0.393 in assay [8]; 0.108 in assay [10]; -0.247 in assay [15]; 0.0074 in assay [16]; -0.61 with Torsin-1A (Homo sapiens) [17]. Besides, the results for the composite z-score (with Torsin-1A (Homo sapiens) [18]; in assay [19]) were -0.13 and -0.533, respectively. Further, the z-score is 0.902 in [7]; -2.06 (inactive) in assay [9]; 0.109 (inactive) in assay [11]; 0.618 (inactive) in assay [12]; -1.09 (inactive) in assay [13]; -1.7 (inactive) in assay [14].

On to `CN(C)C(=O)[C@]1(CCC(=O)OC(C)(C)C)N=C(c2ccc(OCCCO)cc2)O[C@@H]1c1ccccc1`, for which the composite z-score in assay [1] was found to be 2.57; in [2], 1.27; in assay [3], 0.712; in assay [4], 0.97; in [5], 0.562; in assay [6] it was 0.399. Besides, the composite z-score is -0.781 in the assay on Lefty1; 0.448 in assay [8]; 0.677 in assay [10]; -0.092 in assay [15]; -0.0791 in assay [16]; 0.69 with Torsin-1A (Homo sapiens) [17]. In addition, the composite z-score with Torsin-1A (Homo sapiens) [18] is 2.2; in assay [19], -0.857. For the same compound, the z-score in assay [7] was 1.58; in [9], -1.41 (inactive); in assay [11], 0.325 (inactive); in assay [12], 1.02 (inactive); in assay [13], 0.493 (inactive); in [14], 0.524 (inactive).
